Hits are enriched below; roughly 3.6% of the tested compounds scored in any of these assays.
TWEAK Fn14 block – inhibitors of TWEAK-Fn14 signaling, primary screen, luciferase reporter cells, uHTS; TWEAK-stimulated Fn14 reporter cells, luciferase luminescence, 8 h; inhibition, % at 10 µM; hit rate 2% among 360,000; AID 1159606, 2016; in the data active = inhibition above about 50%
LGR2 antag – inhibitors of bursicon-induced LGR2 CRE-luciferase signal, primary screen, cell-based, HEK293, CRE-luciferase reporter, bursicon stimulation; bursicon-stimulated, 4 h; inhibition, % at 9.99 µM; hit rate 0.35% among 380,000;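 active = drop in luminescence signal, shown as inhibition above about 50% in the replicate tests, limit read from the data, passing the limit was not always enough; inconclusive = probably only some replicates passing the limit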;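 also: agonist challenge used bursicon conditioned medium at about half maximal strength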
LMP1 NFkB inh – EBV LMP1-driven NF-kappaB luciferase reporter inhibitors, primary screen, cell-based, luminescence, single point; LMP1-induced NF-kappaB luciferase reporter cells; hit rate 0.69% among 350,000; inhibition, % at 12.5 µM; in the data active = inhibition above about 41%; inconclusive = no clear call, values can overlap the other calls
HSF1 activator – HSF-1 activators, primary screen, NIH3T3-HGL cells, MG132 stress, luminescence, single point | activation, % at 9 µM | AID 504408, 2011 | hit rate 1.7% among 300,000 | NIH3T3-HGL HSF-1 luciferase reporter, 8 h; 100% = twice DMSO control signal;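 active = mean replicate activation of at least 50% with a set share of replicates each reaching 50%; inconclusive = only one of those two conditions met; inactive = mean below 50% and too few replicates reaching it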
TROY signal inh – inhibitors of TROY-driven NF-kB signaling, primary screen, Q293 LMP1-TROYcd cells, NF-kB luciferase, uHTS; hit rate 0.98% among 360,000; Q293 LMP1-TROYcd NF-kB luciferase reporter, 4 h; AID 1347056, 2019; inhibition, % at 10 µM;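 active = compounds whose plate-normalised and pattern-corrected inhibition of the luciferase reporter signal at the single screening dose is 50% or more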
HSF1 inh – HSF1 inhibitors in luciferase reporter cells, primary screen, cell-based, NIH3T3, luminescence; NIH3T3-HGL HSE-luciferase, MG132-induced, luminescence 8 h; stronger effect = lower value; activity change, negative = inhibition, % at 7.5 µM (by protocol); hit rate 0.77% among 300,000;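 active = more than half of replicate wells show activity change below -50%, luminescence cut by over half; inconclusive = some wells, but at most half, below -50%; inactive = no replicate well below -50%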;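 also: luciferase reports HSF-1 transcriptional activity via heat shock element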
Each line names hits and unclear results; the compound was inactive in the other large screens.

Cc1ccc(N(Cc2cc(=O)[nH]c3ccccc23)C(=O)CCl)c(C)c1	TWEAK Fn14 block 63, LMP1 NFkB inh 47
O=C(c1ccc(F)cc1)N1CCC(C(=O)N2CCN(c3ncccn3)CC2)CC1	none (no result: HSF1 activator, HSF1 inh)
CS(=O)(=O)c1ccc(C(=O)OCC(=O)NC23CC4CC(CC(C4)C2)C3)cc1[N+](=O)[O-]	TWEAK Fn14 block 102, HSF1 activator 51, TROY signal inh 73
Cc1cc(C)c2nc(NC(=O)c3ccc(OCC4CCCO4)cc3)sc2c1 (configuration not stated)	TWEAK Fn14 block 53
CCOC(=O)c1ccc2c(c1)n(CC)c(/C=C/N(C)c1ccccc1)[n+]2CC	none
C[C@@H]1CN([C@@H](C)CO)C(=O)c2cc(NS(=O)(=O)c3cccs3)ccc2O[C@@H](C)CCCCO[C@H]1CN(C)C(=O)c1ccccc1	none (no result: TWEAK Fn14 block, LMP1 NFkB inh, HSF1 activator, TROY signal inh, HSF1 inh)
CCC(CC)c1nnc(NC(=O)c2cc(-c3ccccc3)nc3ccccc23)s1	none
C[C@H](CO)N1C[C@H](C)[C@H](CN(C)S(=O)(=O)c2cn(C)cn2)Oc2ccc(NS(=O)(=O)c3cccs3)cc2CC1=O	none (no result: TWEAK Fn14 block, LMP1 NFkB inh, HSF1 activator, TROY signal inh, HSF1 inh)
CC(C)NC(=O)N[C@@H]1CC[C@@H](CCn2cc(-c3ccccc3)nn2)O[C@@H]1CO	none (no result: TWEAK Fn14 block, LMP1 NFkB inh, HSF1 activator, TROY signal inh, HSF1 inh)
Cc1noc(C)c1S(=O)(=O)Nc1ccc2c(c1)C(=O)N([C@@H](C)CO)C[C@@H](C)[C@@H](CN(C)Cc1ccccc1)OCCCC[C@@H](C)O2	none (no result: TWEAK Fn14 block, LMP1 NFkB inh, HSF1 activator, TROY signal inh, HSF1 inh)
CSc1sc(C(=O)OC(C)C)c2c1C(=O)CC(C)(C)C2	HSF1 activator 53 (no result: LGR2 antag)
O=C(O)CCCNS(=O)(=O)c1ccccc1	TWEAK Fn14 block 62 (no result: LGR2 antag)
Cc1c(C(=O)/C=C/c2cccs2)oc2ccc(F)cc12	HSF1 activator 106 (no result: LGR2 antag)
Oc1ccc(Cl)cc1-c1cc(-c2ccco2)[nH]n1	HSF1 activator 140 (no result: LGR2 antag)
O=C(c1cc(COc2cccc3cnccc23)on1)N1CCC(c2ccccc2Cl)C1 (configuration not stated)	TROY signal inh 54
O=C1c2ccccc2C(=O)N1c1ccc(Br)c2cccnc12	none
C[C@H](CO)N1C[C@H](C)[C@@H](CN(C)S(=O)(=O)c2cn(C)cn2)Oc2ccc(NS(=O)(=O)c3cn(C)cn3)cc2CC1=O	none (no result: TWEAK Fn14 block, LMP1 NFkB inh, HSF1 activator, TROY signal inh, HSF1 inh)
O=C1c2ccccc2C(=O)C1c1ccc(O)cc1	HSF1 activator 72.4
Nc1nc2ccc(Cl)cc2cc1C(=O)NCCc1c[nH]c2ccccc12	TWEAK Fn14 block 52 (no result: LGR2 antag, LMP1 NFkB inh, HSF1 activator, HSF1 inh)
O=C(O)c1c2c(nc3ccccc13)/C(=C/c1ccc(O)cc1)CC2	TWEAK Fn14 block 77.3, LGR2 antag 71.2, LMP1 NFkB inh 53.1, TROY signal inh 50.7
C=CCn1c2ccccc2c2nnc(SCCCn3c(=O)[nH]c4ccccc43)nc21	TWEAK Fn14 block 60, TROY signal inh 68 (no result: LGR2 antag, HSF1 activator, HSF1 inh)
CO[C@@H]1CN(C)C(=O)c2ccc(NS(=O)(=O)c3ccccc3)cc2OC[C@H](C)N(Cc2nccs2)C[C@@H]1C	none (no result: TWEAK Fn14 block, LMP1 NFkB inh, HSF1 activator, TROY signal inh, HSF1 inh)
COc1ccc(/C=N\n2nnc3ccccc32)cc1	TWEAK Fn14 block 90 (no result: LGR2 antag)
COc1ccc(N2CCN(c3ccc(NC(=O)NN)cc3)CC2)cc1	HSF1 inh -66.9
CCCc1nnc(NC(=O)CS(=O)(=O)c2ccc(C)cc2)s1	none
COC(=O)[C@]1(C)N[C@H](CN(C)S(=O)(=O)c2ccc(C(F)(F)F)cc2)[C@@H]2C(=O)N(C)C(=O)[C@@H]21	none (no result: HSF1 activator, HSF1 inh)
O=C(NC1CCCC1)C(c1ccncc1)N(C(=O)c1csnn1)c1ccccc1 (configuration not stated)	none
O=C(NCc1ccco1)c1ccccc1-c1ccccc1	none (no result: LGR2 antag)
CN(CC1COc2ccccc2O1)C(=O)CSc1ncccn1 (configuration not stated)	none (no result: HSF1 activator, HSF1 inh)
O=c1c2c(nc3cc(-c4cccc(F)c4)[nH]n13)CCC2	HSF1 activator 52
C[C@@H]1CN([C@H](C)CO)S(=O)(=O)c2ccc(-c3cccc(C#N)c3)cc2O[C@@H]1CN(C)C	none (no result: TWEAK Fn14 block, LMP1 NFkB inh, HSF1 activator, TROY signal inh, HSF1 inh)
C[C@H](CO)N1C[C@H](C)[C@@H](CN(C)C(=O)Nc2cccc3ccccc23)Oc2ccc(NC(=O)c3ccncc3)cc2C1=O	none (no result: TWEAK Fn14 block, LMP1 NFkB inh, HSF1 activator, TROY signal inh, HSF1 inh)
CC[C@H](C)NC(=O)c1ccc(Cn2c(=S)[nH]c3c([nH]c4ccc(OC)cc43)c2=O)cc1	HSF1 inh -58 (no result: LGR2 antag)
CCn1c(SCC(=O)N/N=C/c2c[nH]c3ccccc23)nnc1-c1ccc(C(C)(C)C)cc1	TWEAK Fn14 block 59.7
COc1ccc(NC(=O)c2ccc(-c3ccccc3)cc2)cc1S(=O)(=O)N1CCOCC1	LMP1 NFkB inh 51
CCCN1C[C@H](C)[C@H](OC)CN(C)C(=O)c2cc(NS(C)(=O)=O)ccc2OC[C@@H]1C	none (no result: TWEAK Fn14 block, LMP1 NFkB inh, HSF1 activator, TROY signal inh, HSF1 inh)
C[C@@H]1CCCCO[C@H](CN(C)C(=O)Nc2ccc(C(F)(F)F)cc2)[C@H](C)CN([C@@H](C)CO)C(=O)c2cc(NC(=O)c3ccncc3)ccc2O1	none (no result: TWEAK Fn14 block, LMP1 NFkB inh, HSF1 activator, TROY signal inh, HSF1 inh)
COc1ccc(C(=O)/C(=C\c2ccco2)N2C=CC=CC2=C(C#N)C#N)cc1	HSF1 activator inconclusive (no result: LGR2 antag)
CN(Cc1cccc2cnccc12)C(=O)c1cc(COc2ccc(F)cc2F)on1	HSF1 activator inconclusive
COC(=O)c1c(C)[nH]c(C)c1-c1cccc([N+](=O)[O-])c1	HSF1 inh -91
CCOC(=O)C1=C(c2ccccc2)NC(SC)=C(C#N)C1c1ccco1 (configuration not stated)	HSF1 activator 51
O=C(C1CCC(CNS(=O)(=O)c2cccc3cccnc23)CC1)N1CCCC1 (configuration not stated)	HSF1 inh -86
CC(C)(C)c1ccc(OC(=O)Nc2ccc(O)c(C(=O)O)c2)cc1	TWEAK Fn14 block 73
O=C(Nc1ccc2c(c1)CCCN2C(=O)c1cccs1)c1cccc(F)c1	HSF1 activator 60
Cc1ccc(S(=O)(=O)NC23CC4CC(CC(C4)C2)C3)cc1	none (no result: HSF1 activator, HSF1 inh)
Cn1cccc1C(=O)NC(=O)COC(=O)c1ccc(S(C)(=O)=O)c([N+](=O)[O-])c1	TWEAK Fn14 block 96 (no result: LGR2 antag, HSF1 activator, HSF1 inh)
Cc1nc2c(C(=O)NCCC(C)C)c[nH]n2c(=O)c1Cc1ccccc1F	TROY signal inh 68.6 (no result: LGR2 antag)
O=C(/C=C/c1cc([N+](=O)[O-])ccc1OC(F)F)Nc1cccc([N+](=O)[O-])c1	HSF1 inh -73.2
C[C@H](CO)N1C[C@H](C)[C@H](CN(C)CC2CC2)Oc2ccc(NC(=O)Cc3cn(C)c4ccccc34)cc2CC1=O	none (no result: TWEAK Fn14 block, LMP1 NFkB inh, HSF1 activator, TROY signal inh, HSF1 inh)
Clc1ccc(Cn2nc(-c3ccccc3)nc2-c2ccccc2)cc1	HSF1 activator 53
CCC(=O)N1[C@@H]2c3ccc(C4=CCCCC4)c(=O)n3C[C@@H]2[C@@H](CO)[C@@H]1C(=O)NC1CCC1	none (no result: TWEAK Fn14 block, LMP1 NFkB inh, HSF1 activator, TROY signal inh, HSF1 inh)
Cc1cc(C)cc(NC(=O)CN(C)S(=O)(=O)c2cnc[nH]2)c1	HSF1 activator 80 (no result: LGR2 antag)
CCOc1ncccc1C(=O)N(C)CC1COc2ccccc2O1 (configuration not stated)	HSF1 activator 175 (no result: LGR2 antag)

Assay outcomes deposited in PubChem BioAssay by several laboratories.
